Laboratory results as given in a collection of fitness landscapes (doi:10.1126/science.1257360).
Whole data set: some 140,000 sequences, median “enrichment ratio after two sorts for PhoP signalling” near 0, cut for the highest 2% near 11. The list comes from a sample in which the highest values are over-represented; it also holds similar and randomly drawn sequences.

B1: PhoQ; a variant is named by its letters at X, in order, P23837 (parent)
chain: MKKLLRLFFPLSLRVRFLLATAAVVLVLSLAYGMVALIGYSVSFDKTTFRLLRGESNLFYTLAKWENNKLHVELPENIDKQSPTMTLIYDENGQLLWAQRDVPWLMKMIQPDWLKSNGFHEIEADVNDTSLLLSGDHSIQQQLQEVREDDDDAEMTHSVAVNVYPATSRMPKLTIVVVDTIPVELKSSYMVWSWFIYVLSANLLLVIPLLWVAAWWSLRPIEALAKEVRELEEHNRELLNPATTRELTSLVRNLNRLLKSERERYDKYRTTLTDLTHSLKTPLXXLQXXLRSLRSEKMSVSDAEPVMLEQISRISQQIGYYLHRASMRGGTLLSRELHPVAPLLDNLTSALNKVYQRKGVNISLDISPEISFVGEQNDFVEVMGNVLDNACKYCLEFVEISARQTDEHLYIVVEDDGPGIPLSKREVIFDRGQRVDTLRPGQGVGLAVAREITEQYEGKIVAGESMLGGARMEVIFGRQHSAPKDE

Variants of: B1
Assay: enrichment ratio after two sorts for PhoP signalling (ratio (wild type AVST 3.29)); higher = more functional
Conditions: with PhoP (E. coli)

| Variant | enrichment ratio |
| --- | --- |
| QVYW | ≤ 0.25 |
| GCPS | ≤ 0.25 |
| KSMN | ≤ 0.25 |
| THMN | 12.7 |
| TGMN | 34.8 |
| RGMN | ≤ 0.25 |
| GGMN | ≤ 0.25 |
| SHMN | ≤ 0.25 |
| TSMN | 12.3 |
| NHMN | ≤ 0.25 |
| FSMN | 1.56 |
| RHML | ≤ 0.25 |
| RVMN | ≤ 0.25 |
| GNFW | ≤ 0.25 |
| LDMA | ≤ 0.25 |
| ESWV | ≤ 0.25 |
| KCLD | ≤ 0.25 |
| RANI | ≤ 0.25 |
| GSMW | ≤ 0.25 |
| GSCV | 16.6 |
| GSCI | 10.8 |
| GSCL | 21.5 |
| GSIV | 8.6 |
| GSWV | ≤ 0.25 |
| GSMV | 17.2 |

| Variant | enrichment ratio |
| --- | --- |
| GSCS | 5.76 |
| GSCA | 0.424 |
| FTHE | ≤ 0.25 |
| HIYR | ≤ 0.25 |
| AWLF | ≤ 0.25 |
| YRSQ | ≤ 0.25 |
| HSMW | ≤ 0.25 |
| HSMH | ≤ 0.25 |
| HSMI | 17.4 |
| HSMV | 17 |
| HSMG | 1.29 |
| HSWV | ≤ 0.25 |
| WYLH | ≤ 0.25 |
| TLFF | ≤ 0.25 |
| AINV | ≤ 0.25 |
| SNRK | ≤ 0.25 |
| QKYP | ≤ 0.25 |
| IVDD | ≤ 0.25 |
| VLPC | ≤ 0.25 |
| HDDH | ≤ 0.25 |
| WDDD | ≤ 0.25 |
| TLSC | 8.65 |
| KQSC | ≤ 0.25 |
| STSC | 11.6 |
| SDSC | 2.35 |

| Variant | enrichment ratio |
| --- | --- |
| YTSC | ≤ 0.25 |
| MMSC | ≤ 0.25 |
| SRSC | ≤ 0.25 |
| SQSC | 11.7 |
| CMSC | 39.5 |
| FVKG | ≤ 0.25 |
| PVCQ | ≤ 0.25 |
| MPMY | ≤ 0.25 |
| HPTD | ≤ 0.25 |
| MFHP | ≤ 0.25 |
| IYSH | ≤ 0.25 |
| GGNY | ≤ 0.25 |
| AGAH | 11.2 |
| AKAH | 4.55 |
| RGNY | ≤ 0.25 |
| RGNT | ≤ 0.25 |
| GGNT | ≤ 0.25 |
| GGAT | ≤ 0.25 |
| TGNT | 15.8 |
| TGAT | 18.1 |
| TGNY | 16.9 |
| TGAH | 9.14 |
| RGAT | ≤ 0.25 |
| IMPT | ≤ 0.25 |
| STPE | ≤ 0.25 |

| Variant | enrichment ratio |
| --- | --- |
| SDDK | ≤ 0.25 |
| DTVG | ≤ 0.25 |
| MNVA | ≤ 0.25 |
| LNLH | ≤ 0.25 |
| MLMR | ≤ 0.25 |
| CQWS | ≤ 0.25 |
| AGDT | ≤ 0.25 |
| CQNY | 12.1 |
| CQVY | 5.8 |
| AGKR | ≤ 0.25 |
| AGAT | 11.3 |
| IKGI | ≤ 0.25 |
| DLMM | ≤ 0.25 |
| RFVW | ≤ 0.25 |
| QQLG | 2.01 |
| YTCS | ≤ 0.25 |
| ITCV | ≤ 0.25 |
| YTCV | ≤ 0.25 |
| YTCT | ≤ 0.25 |
| YTCG | ≤ 0.25 |
| ITCS | ≤ 0.25 |
| TTCT | 12.8 |
| ITCT | ≤ 0.25 |
| TTCG | 30.3 |
| TTCV | 17.3 |

| Variant | enrichment ratio |
| --- | --- |
| TTCS | 18.7 |
| LTCG | ≤ 0.25 |
| ATPS | ≤ 0.25 |
| KDFS | ≤ 0.25 |
| PMMQ | ≤ 0.25 |
| YYTW | ≤ 0.25 |
| RVTP | ≤ 0.25 |
| FDKV | ≤ 0.25 |
| TTCI | 15.8 |
| TTCE | 8.85 |
| TTCK | 5.62 |
| LIVW | ≤ 0.25 |
| CTSF | 3.85 |
| ITSF | ≤ 0.25 |
| ATMF | 16 |
| ATSF | 11.9 |
| ATHF | ≤ 0.25 |
| GTSM | 10.6 |
| ATSM | 16.9 |
| AIMF | 0.847 |
| YDSM | ≤ 0.25 |
| PAWP | ≤ 0.25 |
| TTFE | ≤ 0.25 |
| KKLY | ≤ 0.25 |
| AILY | 1.94 |

| Variant | enrichment ratio |
| --- | --- |
| ANLY | 12 |
| DNLY | ≤ 0.25 |
| GNLY | 3.04 |
| HKLY | ≤ 0.25 |
| AKLY | 19.7 |
| TKLY | 16.4 |
| AYLY | ≤ 0.25 |
| LENP | ≤ 0.25 |
| YGNS | ≤ 0.25 |
| ELCS | ≤ 0.25 |
| SDHR | ≤ 0.25 |
| RTCY | ≤ 0.25 |
| FQWN | ≤ 0.25 |
| MCYS | 12.8 |
| KCYS | ≤ 0.25 |
| MLYS | ≤ 0.25 |
| MEYS | 25.6 |
| STYS | 0.267 |
| QRYS | ≤ 0.25 |
| QEYS | 37 |
| MMYS | ≤ 0.25 |
| MKYS | ≤ 0.25 |
| LVRD | ≤ 0.25 |
| RKTS | ≤ 0.25 |
| MAFY | 5.02 |

| Variant | enrichment ratio |
| --- | --- |
| GGMI | 12.3 |
| LGMS | ≤ 0.25 |
| RGMI | ≤ 0.25 |
| LGMA | ≤ 0.25 |
| GGMD | ≤ 0.25 |
| LGMI | 12.6 |
| NIMI | ≤ 0.25 |
| VGMW | ≤ 0.25 |
| VGMI | 20.4 |
| NGMI | 0.49 |
| VGMG | ≤ 0.25 |
| TGMI | 13.2 |
| DSTD | ≤ 0.25 |
| HLRM | ≤ 0.25 |
| IPWT | ≤ 0.25 |
| WPQK | ≤ 0.25 |
| TMAW | ≤ 0.25 |
| WDLT | ≤ 0.25 |
| GWGM | ≤ 0.25 |
| HMWI | ≤ 0.25 |
| PRFL | ≤ 0.25 |
| DFQL | ≤ 0.25 |
| AGMG | ≤ 0.25 |
| AGMS | 3.53 |
| AGMI | 16.4 |

| Variant | enrichment ratio |
| --- | --- |
| NSFT | ≤ 0.25 |
| YKQH | ≤ 0.25 |
| HDPL | ≤ 0.25 |
| ANSV | 7.03 |
| MNSV | 16.9 |
| MNIV | ≤ 0.25 |
| TNSV | 19.4 |
| LNSV | ≤ 0.25 |
| MNSK | ≤ 0.25 |
| QING | ≤ 0.25 |
| PDEL | ≤ 0.25 |
| TSHN | 0.659 |
| ENQD | ≤ 0.25 |
| MKTQ | ≤ 0.25 |
| LCTQ | ≤ 0.25 |
| TGTQ | 17.7 |
| TMLA | 2.72 |
| KSTQ | ≤ 0.25 |
| TKTQ | 12.6 |
| TSTQ | 16 |
| MMTQ | ≤ 0.25 |
| NGTQ | ≤ 0.25 |
| NNTQ | ≤ 0.25 |
| TMTQ | 14.3 |
| HKTQ | ≤ 0.25 |

| Variant | enrichment ratio |
| --- | --- |
| LGMC | ≤ 0.25 |
| NWTN | ≤ 0.25 |
| VCIS | 0.315 |
| QCCN | ≤ 0.25 |
| PNLQ | 1.01 |
| SPYC | ≤ 0.25 |
| YNMF | ≤ 0.25 |
| LKVT | ≤ 0.25 |
| SFHI | ≤ 0.25 |
| VLMY | ≤ 0.25 |
| EGRC | ≤ 0.25 |
| EQYD | ≤ 0.25 |
| TITQ | 12.5 |
| KYTQ | ≤ 0.25 |
| TILA | 4.43 |
| SQTQ | 11.3 |
| STTQ | 6.67 |
| SGTW | ≤ 0.25 |
| SLTQ | 6.15 |
| NMTQ | ≤ 0.25 |
| SGTQ | 17.4 |
| VCDC | ≤ 0.25 |
| KHCF | ≤ 0.25 |
| TKQF | ≤ 0.25 |
| VNQI | ≤ 0.25 |

| Variant | enrichment ratio |
| --- | --- |
| NAYE | ≤ 0.25 |
| MAYE | 33.3 |
| MAYI | 21.1 |
| MEYF | ≤ 0.25 |
| NAYV | ≤ 0.25 |
| MAYF | 16.5 |
| MEYE | ≤ 0.25 |
| FDYV | ≤ 0.25 |
| MAYV | 15.4 |
| MAYK | ≤ 0.25 |
| MAAY | ≤ 0.25 |
| FDYF | ≤ 0.25 |
| MGDQ | ≤ 0.25 |
| VFQR | ≤ 0.25 |
| GVSL | 5.42 |
| GQSH | ≤ 0.25 |
| YRWT | ≤ 0.25 |
| FKMN | ≤ 0.25 |
| IMAN | ≤ 0.25 |
| KAYN | ≤ 0.25 |
| MAYN | 16.6 |
| MAHF | 9.56 |
| MAHE | ≤ 0.25 |
| MAYM | 9.25 |
| MAHI | 24.7 |

| Variant | enrichment ratio |
| --- | --- |
| LMFI | ≤ 0.25 |
| VDKC | ≤ 0.25 |
| PFWD | 3.08 |
| SWFV | ≤ 0.25 |
| FCIG | ≤ 0.25 |
| ATTH | 8.31 |
| AKMH | 12 |
| AIMH | 4.85 |
| ATMH | 12.3 |
| HKMH | ≤ 0.25 |
| ATCH | ≤ 0.25 |
| QGLS | 3.82 |
| LDNH | ≤ 0.25 |
| MEIV | 6.05 |
| QEIS | ≤ 0.25 |
| MEIS | 13.8 |
| TEIV | ≤ 0.25 |
| TEIS | 11.4 |
| NEIS | ≤ 0.25 |
| FGMP | ≤ 0.25 |
| MYAF | ≤ 0.25 |
| THMV | 8.19 |
| NEMS | ≤ 0.25 |
| SHMI | 5.85 |
| THMI | 26.1 |

| Variant | enrichment ratio |
| --- | --- |
| NEMD | ≤ 0.25 |
| NHMI | ≤ 0.25 |
| NEMV | 14.8 |
| NHMV | ≤ 0.25 |
| NEMI | 29 |
| DIIV | ≤ 0.25 |
| DPWI | ≤ 0.25 |
| ARSS | 0.56 |
| QLGI | ≤ 0.25 |
| HQLC | ≤ 0.25 |
| HNDG | ≤ 0.25 |
| HGKL | ≤ 0.25 |
| SALC | 12 |
| KQLC | ≤ 0.25 |
| MKLC | ≤ 0.25 |
| YTLC | 11.3 |
| YYLC | ≤ 0.25 |
| AYLC | 0.263 |
| AILC | 7.86 |
| TKLC | 19.8 |
| IILC | ≤ 0.25 |
| FTLC | 6.55 |
| HKLC | ≤ 0.25 |
| ATLC | 13.2 |
| KVHY | ≤ 0.25 |

| Variant | enrichment ratio |
| --- | --- |
| RTKV | ≤ 0.25 |
| APDH | ≤ 0.25 |
| RGMG | ≤ 0.25 |
| LWLC | ≤ 0.25 |
| TDLC | 11.7 |
| SWLC | ≤ 0.25 |
| KYLC | ≤ 0.25 |
| SGNS | ≤ 0.25 |
| KDLC | ≤ 0.25 |
| STLC | 13.2 |
| SCLC | 12.4 |
| ADLC | 3.37 |
| DFLC | ≤ 0.25 |
| SPLC | ≤ 0.25 |
| SGLC | 20.7 |
